Reference: PubChem BioAssay AID434970 (Sanford-Burnham Center for Chemical Genomics, 2010)
In all, about 11,000 compounds went through this assay and about 310 (2.8%) were called active. No stated cut-off is given here; in the data, active means activity change below about -85%; inactive means the rest. The sample as a whole holds a higher share of actives than the screen did. Starred links: 1 amine or outer side, 2 acyl side, 3 side chain; linkers in the order of their positions; H or OH if unused. Positions of bridges follow the written chain, without caps; N, C: chain ends. Non-standard residues stand in square brackets, D forms with d. Residues, ends and D or L forms follow the SMILES beside them. ξ: configuration not given here. hSer(Ph(2-I,4-NO2,6-CO)) = O=C([C@H](CCOc1c(I)cc([N+](=O)[O-])cc1C(=O)[*:3])N[*:1])[*:2]; ξD = NC(CC(=O)O)C(=O)O

Test system: intestinal alkaline phosphatase [Mus musculus]
Experiment: mouse intestinal phosphatase enzyme activation – biochemical, luminescence, single concentration, confirmation (AID 434970)
Details: purified mouse IAP, CDP-Star luminescence, 30 min, at 10 µM; activation factor: measured here: IAP activation factor, stronger effect = higher value; activity change, negative = activation: stronger effect = lower value

SMILES	activation factor	activity change, negative = activation
COc1cccc(NC(=O)NC(C)C2CC3CCC2C3)c1 (stereo not given)	1.97	-96.6% (active)
CCOC(=O)CSc1nc(-c2ccc(OC)cc2)ns1	1	0.05% (inactive)
CCN1C(=O)[C@H]2[C@H]3CN=C(SC)N3[C@@](CC)(C(=O)OC)[C@H]2C1=O	0.957	4.3% (inactive)
CCN([C@H](CO)CC(C)C)S(=O)(=O)c1ccccc1	1.09	-8.75% (inactive)
Cc1cc2oc(=O)cc(-c3ccccc3)c2c(C)c1-c1ccc(N(C)C)cc1	0.885	11.4% (inactive)
Cc1ccc(C(=O)NC(C)c2nc3ccccc3n2CC(=O)Nc2c(C)cc(C)cc2C)cc1 (stereo not given)	1.1	-10.2% (inactive)
CNC(=O)/C(C#N)=C/c1ccc(-c2ccc(OC)cc2[N+](=O)[O-])o1	0.891	10.9% (inactive)
COc1cccc(-c2nn(-c3ccccc3)cc2C(=O)NCC(=O)O)c1	1.08	-8.2% (inactive)
O=C(NCc1ccc2c(c1)OCO2)c1cccnc1	1.13	-13% (inactive)
CCC(=O)N1c2ccccc2NC2=C(C(=O)CCC2)C1c1ccc(N(C)C)cc1 (stereo not given)	1.18	-18.3% (inactive)
Cc1cc(C)c(CN2CCN(C(=O)Cn3cnc(C(=O)Nc4ccc(C)c(C)c4)n3)CC2)c(C)c1	1.13	-13.2% (inactive)
CCOC(=O)c1cccc(NC(=O)Nc2ccc(OCC)cc2)c1	1.88	-87.6% (inactive)
CC(NC(=O)Nc1ccc(Cl)cc1)c1ccc2c(c1)OCO2 (stereo not given)	2.53	-153% (active)
Cc1c(Cl)cccc1NC(=S)NCCC(c1ccccc1)c1ccccc1	4.75	-375% (active)
O=C(NC1CCCCCCC1)c1cnccn1	0.972	2.85% (inactive)
CCOc1ccccc1N(CC(=O)Nc1ccc(C)cc1)S(C)(=O)=O	0.98	2.05% (inactive)
CCN(CC)S(=O)(=O)c1ccc(NC(=O)Nc2cccc(C(F)(F)F)c2)cc1	2.03	-103% (active)
Cc1cccc(NC(=O)NCC2CCN(c3ccc(S(=O)(=O)N4CCOCC4)cc3)CC2)c1	2.56	-156% (active)
CCC1CCC(NC(=O)Nc2cccc(OC)c2)CC1 (stereo not given)	2.37	-137% (active)
Cc1ccc(N2C(=O)c3ccc(C(=O)Nc4cccnc4)cc3C2=O)c(C)c1	0.946	5.45% (inactive)
COC(=O)CC1C(=O)NCCN1C(=O)Nc1ccccc1 (stereo not given)	0.938	6.25% (inactive)
N#Cc1nc(-c2ccc(Cl)cc2)oc1NCc1ccco1	0.952	4.8% (inactive)
CCCC(=O)NC(=S)Nc1ccccc1C(F)(F)F	0.974	2.55% (inactive)
COc1ccc(OC)c(NC2=NC3(CCCC3)N=C(N)N2)c1	1.22	-21.9% (inactive)
Cc1ccc(/C(N)=N/OC(=O)Oc2ccccc2)cc1	0.99	1% (inactive)

SMILES	activation factor	activity change, negative = activation
Cc1cccc(C2=NN(c3ccccc3)[C@H](CO)[C@H]2c2ccc(Cl)cc2)c1	1.89	-89.3% (inactive)
COc1ccc(C2C(C#N)=C(N)N(c3sc4c(c3C#N)CCCC4)C3=C2C(=O)CC(C)(C)C3)cc1OC (stereo not given)	0.851	14.9% (inactive)
Cc1ccc(OCCn2cnc3c(N)ncnc32)cc1	0.932	6.8% (inactive)
C[C@@H]1NC(=O)c2cc([N+](=O)[O-])cc(I)c2OCC[C@@H](C(=O)NC(CC(=O)O)C(N)=O)NC(=O)[C@H](CC(N)=O)NC1=O (stereo not given in full) (AN[hSer(Ph(2-I,4-NO2,6-CO))][ξD]-NH2; lactam N-3)	1.15	-14.8% (inactive)
Cc1ccc(Cn2nc(C)c(NC(=O)C3CC3)c2C)cc1	1.06	-6.3% (inactive)
O=C(NCC(=O)N(c1ccccc1)C(C(=O)NC1CCCCC1)c1ccncc1)c1ccco1 (stereo not given)	1.01	-1.1% (inactive)
N#Cc1c(-c2ccc(Cl)cc2)ccn2nc(CCC(=O)O)nc12	1.15	-15.3% (inactive)
CC(=O)Nc1ccc(C(=O)OCC(=O)NC(=O)NC2CCCCC2)cc1	0.997	0.3% (inactive)
Cc1ccccc1-n1nc(C(=O)O)c(C)c(C#N)c1=O	0.98	2.05% (inactive)
COC(=O)C1=C(C)NC2=C(C(=O)C(C(=O)OC)C(c3ccc(OC)cc3)C2)C1c1ccccn1 (stereo not given)	1.07	-6.6% (inactive)
N#Cc1c2c(c(NCCCN3CCOCC3)n3c1nc1ccccc13)CCC2	0.904	9.6% (inactive)
CCCNC(=O)c1csc2c1CCCCC2	0.955	4.55% (inactive)
OC[C@@H]1CC[C@@H](Cc2ccc(-c3ccccc3)cc2)O1	1.07	-7.05% (inactive)
COc1ccccc1CN1CCC(n2nccc2NC(=O)CCCc2ccccc2)CC1	2.08	-108% (active)
COC(=O)c1cccc(NC(=O)Nc2ccc(Cl)cc2)c1	1.48	-47.6% (inactive)
C[C@H](CO)N1C[C@H](C)[C@@H](CN(C)S(=O)(=O)c2ccccc2)Oc2ccc(NC(=O)Nc3ccc4c(c3)OCO4)cc2C1=O	1.95	-94.6% (inactive)
COc1cccc(C(C)NC(=O)Nc2cccc(C(F)(F)F)c2)c1 (stereo not given)	3.84	-284% (active)
Cc1cc(C)c2c(n1)sc1c(=O)[nH]c(SCc3ccccc3)nc12	0.801	19.9% (inactive)
CCCCC1=CC2=C(c3ccco3)C(=O)C(C)(OC(=O)c3ccc(OC)cc3)C(=O)C2=CN1Cc1ccc2c(c1)OCO2 (stereo not given)	0.503	49.7% (inactive)
C#CCOCCOCCOCCNc1nc(N2CCN(C(=O)CCCCCCCCCCNC(=O)Cn3cc(CCCCCN)nn3)CC2)nc(N2CCN(C(=O)CCCCCCCCCCNC(=O)[C@@H](CCSC)n3cc(CCO)nn3)CC2)n1	3.56	-256% (active)
N#Cc1ccc(NC(=O)Nc2ccc(Cl)cc2)cc1	1.73	-72.5% (inactive)
Cn1c(=O)c2c(nc(NC3CCCCC3)n2CC(=O)C23CC4CC(CC(C4)C2)C3)n(C)c1=O	5.65	-465% (active)
Cn1c(C(=O)NCc2ccccc2)cc2oc3ccccc3c21	1.14	-14.4% (inactive)
Cc1cc(C)nc(SCC(=O)c2ccc([N+](=O)[O-])cc2)n1	0.867	13.3% (inactive)
O=C(CC(Nc1ccc(F)cc1)C(=O)O)c1ccccc1 (stereo not given)	0.959	4.1% (inactive)

SMILES	activation factor	activity change, negative = activation
CCC(C)NC(=O)Nc1ccc2c(c1)N(C)C(=O)c1ccccc1S2 (stereo not given)	2	-100% (active)
COc1cccc(C(=O)OCC(=O)Nc2ccccc2N2CCOCC2)c1	0.909	9.1% (inactive)
CN1CCN(CCc2nc3cc(NC(=O)COc4ccccc4)ccc3n2C)CC1	0.96	4.05% (inactive)
CCN(CC)C(=O)[C@H]1CC(CC(=O)NCCC2=CCCCC2)C(=O)N2CCc3c([nH]c4ccc(OC)cc34)[C@]12C (stereo not given in full)	1.07	-7.45% (inactive)
CCOc1ccc2nc(NC(=O)Nc3ccccc3)sc2c1	1.04	-3.8% (inactive)
Cc1[nH]c2ccccc2c1C(=O)COC(=O)C1CC(=O)N(Cc2ccco2)C1 (stereo not given)	1.14	-13.6% (inactive)
COc1ccc(NC(=O)Nc2ccc3c(c2)C(=O)N([C@H](C)CO)C[C@H](C)[C@@H](CN(C)S(=O)(=O)c2ccccc2)O3)cc1	1.98	-97.7% (inactive)
CC(=O)Nc1cccc(NC(=O)Nc2ccc(C)c(Cl)c2)c1	1.9	-89.6% (inactive)
COc1ccc(NC(=O)NC[C@@H]2CC[C@@H](Cc3ccc(-c4ccccc4)cc3)O2)cc1	2.82	-182% (active)
CN1CCN(S(=O)(=O)c2ccc(SCCOc3ccccc3)nc2)CC1	0.96	4% (inactive)
CC(C)COc1ccc(CNC(=S)NCc2ccccc2)cc1	1.12	-11.7% (inactive)
CCCNC(=O)c1ccc(SC)cc1OC	0.92	8% (inactive)
COc1ccc(NC(=O)C2CCN(c3nnnn3-c3ccccc3)CC2)cc1	0.976	2.45% (inactive)
COCCC(=O)N(Cc1ccc2c(c1)OCO2)C(C(=O)NC1CCCCC1)c1ccncc1 (stereo not given)	0.912	8.8% (inactive)
OCCCN1c2ccccc2Nc2nnc(-c3ccccc3)cc21	3.08	-208% (active)
Cc1cnc(NC(=O)c2ccco2)s1	0.954	4.55% (inactive)
O=C(Cc1ccccc1)NC(NC(=S)Nc1cc(Cl)ccc1Cl)C(Cl)(Cl)Cl (stereo not given)	0.912	8.8% (inactive)
O=C(NC1CCCCC1)N1CCN(c2ccccc2)CC1	0.931	6.95% (inactive)
COc1ccccc1C(=O)Nc1cccc(SC)c1	1.12	-11.6% (inactive)
CCSc1nc(N)c2c(C)c(C)sc2n1	1.11	-10.9% (inactive)
S=C(NCc1ccccc1)NC1CCSc2ccccc21 (stereo not given)	2.51	-151% (active)
CN=C1N(C)C[C@@H]2[C@@H]3C(=O)N(Cc4ccccc4)C(=O)[C@@H]3[C@](Cc3ccccc3)(C(=O)OC)N12	1.16	-16.1% (inactive)
Cc1ccc(S(=O)(=O)NNC(=O)C2CCN(Cc3ccccc3)CC2)cc1	0.94	6% (inactive)
COC(=O)[C@@]1(C)[C@H]2C(=O)N(Cc3ccccc3)C(=O)[C@H]2[C@H]2CN=C(SC)N21	1.09	-9.05% (inactive)
O=C(N/N=C/c1ccc([N+](=O)[O-])o1)c1ccccc1NS(=O)(=O)c1cccs1	0.375	62.5% (inactive)
